Bioassay records (PubChem BioAssay)
A selection: hits, their analogues and other compounds. The true share with any hit is near 1.6%.
V-ATPase pH: alters yeast V-ATPase proton transport | S. cerevisiae, pHLuorin cytosolic pH fluorescence | response, % at 10 µM | 0.37% of 350,000 active; in the data active = response mostly above about 7.3%, no sharp cut-off; inactive = mostly below about 5.4%; note: actives read high
CR mimetic SO: yeast age-related superoxide inhibition as caloric restriction mimetic | S. cerevisiae aged cells, superoxide DHE fluorescence; active compounds read low | superoxide response (% of plate mean), % at 10 µM | 0.18% of 330,000 active;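 active = superoxide response under a set limit, about three screen SD below normal, cut at about 65% in these data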;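 note: yeast aged for seven days with compound at 30 °C before DHE staining; 100% = average MFI of all compound-treated wells on the plate with controls excluded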
NALP1 inh: inhibitors of NALP1 inflammasome in yeast; S. cerevisiae NALP1/ASC/caspase-1 growth, X-gal OD620, 72 h; inhibition, % at 10 µM; 0.61% of 280,000 active; in the data active = inhibition mostly above about 24%, no sharp cut-off; inactive = mostly below about 32%
Rce1 inh: inhibitors of yeast Ras-converting enzyme; calls only; yeast membranes, quenched prenylated peptide cleavage fluorescence; Q03530; 0.27% of 290,000 active;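 active = fall in fluorescence gain of 50% or more versus controls, with final raw signal at or below 3038400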;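 note: plate controls were neutral control wells for no effect and wells lacking membranes for full effect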
Target sequence (Q03530 whole entry, looked up): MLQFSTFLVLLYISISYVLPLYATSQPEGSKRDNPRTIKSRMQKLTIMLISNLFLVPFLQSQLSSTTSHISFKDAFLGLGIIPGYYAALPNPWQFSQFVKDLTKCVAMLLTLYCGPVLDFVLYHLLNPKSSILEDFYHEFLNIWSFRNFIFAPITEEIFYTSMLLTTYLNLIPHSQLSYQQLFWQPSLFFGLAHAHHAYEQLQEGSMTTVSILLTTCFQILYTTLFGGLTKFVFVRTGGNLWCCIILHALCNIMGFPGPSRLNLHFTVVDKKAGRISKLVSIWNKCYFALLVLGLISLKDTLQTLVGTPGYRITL
NALP3 yeast inh: inhibitors of NALP3 inflammasome in yeast | inhibition, % at 10 µM | Yeast reconstituted NLRP3/ASC/caspase-1, beta-gal luminescence, 24 h | AID 2825 | 0.39% of 330,000 active;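 active = inhibition of 50% or more; inactive = inhibition below 50%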;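 note: plate controls were induced DMSO wells for no effect and uninduced yeast grown without galactose for full effect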
PERK inh: blocks human PERK kinase. inhibition, % at 5.6 µM. Q9NZJ5. 0.17% of 220,000 active. AID 1416. CHO PERK-DD fusion, SEAP luminescence translation reporter;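 active = inhibition above the mean inhibition of all tested compounds plus 3 SD, set separately per screening campaign, cut at about 2.9% in these data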;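 note: PERK kinase domain activated by AP20187 dimerizer at 100 nM; 0% = DMSO with dimerizer and 100% = rapamycin at 8.4 µM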
Active calls of the source: *; i = inactive; ? = inconclusive; . = no result given; + = active, no number; ! = not confirmed by another sample.

SMILES	V-ATPase pH	CR mimetic SO	NALP1 inh	Rce1 inh	NALP3 yeast inh	PERK inh
C=CCn1c(SCC(=O)Nc2cc(NC(C)=O)ccc2OC)nnc1-c1ccccn1	3	112	-8	i	9	-1
COc1cccc(-n2c(-c3ccccc3)c[nH]c2=S)c1	1	89	-2	i	35	.
CC(=O)OC(C)(C)C1Cc2cc3ccc(=O)oc3cc2O1 (stereo unspecified)	2	105	21	?	11	.
COc1ccc(C(=O)OCC(=O)c2ccco2)cc1[N+](=O)[O-]	1	.	.	.	.	.
CN1c2ccccc2-c2nc3ccccc3n2C1c1cccs1 (stereo unspecified)	9	86	46	+	14	0
CC(C)(C)c1cc(C(=O)N2CCc3ccccc32)ccn1	17*	96	15	i	13	-1
COc1ccccc1/C=N/n1cnnc1	7	94	0	.	12	1
Cc1ccccc1C(=O)NC1CCN(CC(=O)Nc2ccc(N(C)C)cc2)CC1	-5	95	20	i	7	.
Nc1c(C(=O)NCc2ccccc2)sc2nc(N3CCOCC3)c3c(c12)CCCC3	0	93	-11	+	19	-1
O=C(Cn1c(-c2ccccc2)noc1=O)Nc1ccc(N2CCCCCC2)cc1	8	96	36*	i	6	0
O=C1NC(=O)C2(N1)C(=O)c1cccc3cccc2c13 (stereo unspecified)	0	.	.	.	.	.
CCOC(=O)[C@@H]1[C@H]2COc3ccc(Br)cc3[C@@H]2N2C(=O)N(c3cccc(Cl)c3)C(=O)[C@@]12C	3	117	.	.	-7	.
Cc1cc(C)c(C(N)=O)c(SCC(=O)c2cc(C)n(-c3cc(C)on3)c2C)n1	-1	118	.	.	4	.
COC(C/C=C/[C@H](O)[C@@H](C)OCc1ccccc1)OC	1	94	.	+	8	.
COc1ccc(NC(=O)CCCn2c(=S)[nH]c3ccccc3c2=O)cc1	-3	97	31	i	10	0
CCOC(=O)C1=NN(c2ccccc2)C(=O)C1	-4	98	-8	i	0	2.9*
C#CCOCCOCCOCCNc1nc(N2CCN(C(=O)CCCCCCCCCCNC(=O)Cn3cc(C[C@@H](C)O)nn3)CC2)nc(N2CCN(C(=O)CCCCCCCCCCNC(=O)[C@@H]([C@H](C)CC)n3cc(CCCCCN)nn3)CC2)n1	11	99	.	.	36	.
COc1ccccc1N1CCN(C(=O)c2ccc(-c3ccccc3)cc2)CC1	5	82	-51	i	12	.
NC(=O)CSC1=Nc2ccccc2C2=NC(c3ccccc3)C(=O)N12 (stereo unspecified)	-4	94	8	+	13	2
O=C(Nc1ccc2c(c1)OCCO2)c1ccc(Cl)c([N+](=O)[O-])c1	2	95	7	i	20	0
Cc1ccc2c(=O)n3c(nc2c1)C(Cc1ccc(O)cc1)NC(=O)c1cccnc1-3 (stereo unspecified)	-3	.	.	.	.	.
CC1(C(=O)N(CC(=O)NC2CCCC2)Cc2ccccc2)CC(=O)N=C2C=CC=CN21 (stereo unspecified)	6	86	2	+	29	.
CC(C)c1ccc(CN2CCN(C(=O)CCl)CC2)cc1	-1	.	59*	.	.	1
CCCCN1C(=O)CC2CCOC21C (stereo unspecified)	2	.	.	.	.	.
COc1ccc(C(=O)Cc2ccccc2)cc1OC	-2	87	29	i	8	4.8*
SMILES	V-ATPase pH	CR mimetic SO	NALP1 inh	Rce1 inh	NALP3 yeast inh	PERK inh
CC(C)(C)C1=CC(=O)C(=O)C(C(C)(C)C)=C1	10	88	51*	i	-8	1
Cc1ccc(NC(=O)CN(C)C(=O)C2CCC2)cc1	5	.	.	.	.	.
CCOc1ccc(C2C(C(=O)OC)=CN(C(C)c3ccccc3)C=C2C(=O)OC)cc1 (stereo unspecified)	0	103	20	+	5	.
C[C@H](CO)N1C[C@H](C)[C@H](CN(C)Cc2cncnc2)Oc2ncc(C#CC3(O)CCCC3)cc2C1=O	-5	.	.	.	.	.
Cc1cccc(N2C(=O)c3cccc4c(N5CCCCC5)c([N+](=O)[O-])cc(c34)C2=O)c1C	-1	105	7	+	7	1
O=C(N1CCN(c2ccccn2)CC1)C(Cl)(Cl)Cl	-1	77	55*	i	24	0
COC(=O)[C@@H](N)CS	4	103	37	i	-2	3.0*
CC(C)(C)OC(=O)N1CCC(C(=O)Nc2ccc(C(=O)NC3CC3)cc2)CC1	1	.	.	.	.	.
CCCN(CC1CC1)C(=S)Nc1ccc(Oc2ccccc2)cc1	6	91	61*	i	23	2
CSc1nc(NCC(C)O)c2c3c(sc2n1)CN(C)CC3 (stereo unspecified)	-1	77	-13	+	16	.
COc1cc(CNc2cccc(F)c2)cc(Br)c1O	2	84	32*	i	0	1
Cc1cc(C)cc(OCC(=O)OCC(=O)NC2CCCCCC2)c1	17*	93	.	.	9	.
COc1cccc(/C=C2/CCC(CN(C)C)C2=O)c1 (stereo unspecified)	2	.	.	.	.	.
COC(=O)C[C@@H]1C[C@H]2c3cc(N(C)C)ccc3O[C@H]2[C@H](CO)O1	-4	.	.	.	.	.
Cc1cccc(NC(=S)N2CCN(Cc3ccccc3)CC2)c1C	16*	92	27	i	18	0
C=CCCCCCCCCc1nc(SCC(C)=O)n[nH]1	-2	104	-3	i	19	2
COc1ccc(C(C#N)CC(=O)c2ccc(OCc3ccccc3)c(OC)c2)cc1OC (stereo unspecified)	5	.	.	.	.	.
CCOC(=O)c1ncn2c1CN(C)C(=O)c1cc(F)ccc1-2	1	101	8	i	13	3.1*!
COc1ccccc1CNC(=O)C12CC3CC(CC(C3)C1)C2	5	62*	-4	i	25	.
Cc1ccc(S(=O)(=O)N(C)C[C@@H]2Oc3ncc(C#CCC(C)C)cc3C(=O)N([C@H](C)CO)C[C@H]2C)cc1	0	.	.	.	.	.
COc1ccc(C(=O)Oc2ccc(/C=N/NC(=O)c3cccnc3)cc2OC)cc1	1	95	.	.	8	.
Cc1ccc(-c2nnn(CC(=O)N(c3cccc(F)c3)C(C(=O)NC3CCCC3)c3ccco3)n2)o1 (stereo unspecified)	5	117	21	i	3	0
O=C(O)c1cccnc1SCc1cn2cc(Cl)ccc2n1	-1	103	5	i	2	3.0*
COc1ccc(OCc2nc3c4c(ncn3n2)-c2ccccc2CC42CCCC2)cc1	3	118	41	i	7	0
O=C(c1cccs1)N1C[C@@H](n2cc(C3CC3)nn2)[C@H](O)C[C@@H]1c1ccccc1	0	.	.	.	.	.
CCC(OC(=O)C1=Cc2ccccc2OC1)C(=O)NCc1ccco1 (stereo unspecified)	5	89	33*	i	33	0
COC(=O)[C@H]1C[C@@]2(O)CN(S(=O)(=O)c3ccc(C)cc3)C[C@@]2(OC(=O)NCc2ccco2)C[C@H]1C(=O)OC	-1	.	.	.	.	.
C[C@H](CO)N1C[C@H](C)[C@@H](CN(C)Cc2ccc(C(=O)O)cc2)Oc2ncc(-c3ccc(C(=O)N(C)C)cc3)cc2C1=O	1	.	.	.	.	.
CCCCN(Cc1ccccc1)C(=O)C1CCN(S(=O)(=O)c2c(C)noc2C)CC1	3	118	37*	i	4	0
